From PubChem BioAssay (EPA / NIEHS)
Inconclusive results are not listed. The source made the active and inactive calls. Rule for the calls: active = hit-call score of the fitted dose curve at least 0.9, where 1 is the maximum; inconclusive = response in the unintended direction; inactive = score below 0.9.

Target: human Vitamin D Receptor (VDR), VDR (gene 7421) (UniProt P11473)
Test: ATG_VDR_TRANS: Attagene TRANS-FACTORIAL HepG2 Assay for human Vitamin D Receptor (VDR) (AID 2283022)
How it was run: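 RT-PCR/capillary electrophoresis read-out of reporter mRNA induction in transiently transfected HepG2; 24 h dosing; chimeric NR-Gal4 (TRANS format); gain-of-signal fit against DMSO baseline.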

Sequence of human Vitamin D Receptor (VDR), VDR (gene 7421) (P11473 whole entry, looked up): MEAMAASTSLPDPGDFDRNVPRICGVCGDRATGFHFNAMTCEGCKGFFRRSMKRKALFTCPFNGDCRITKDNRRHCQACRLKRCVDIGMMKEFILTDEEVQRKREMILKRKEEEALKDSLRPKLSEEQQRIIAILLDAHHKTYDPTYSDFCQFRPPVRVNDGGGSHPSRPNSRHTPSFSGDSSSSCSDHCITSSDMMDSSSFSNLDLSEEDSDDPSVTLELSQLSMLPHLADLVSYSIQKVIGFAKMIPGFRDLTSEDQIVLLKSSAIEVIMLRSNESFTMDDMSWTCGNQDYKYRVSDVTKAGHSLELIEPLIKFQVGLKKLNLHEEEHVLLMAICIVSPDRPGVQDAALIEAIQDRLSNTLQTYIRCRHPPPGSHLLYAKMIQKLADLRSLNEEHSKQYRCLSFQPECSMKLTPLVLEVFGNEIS

| SMILES | outcome |
| --- | --- |
| FC(F)(F)C(F)(F)C(F)(F)C(F)(F)I | inactive |
| O=C(C=C(O)C(F)(F)F)C(F)(F)F | inactive |
| C=CC(=O)OCC(CO)(COCC(COC(=O)C=C)(COC(=O)C=C)COC(=O)C=C)COC(=O)C=C | inactive |
| CC(C)c1c(C(=O)Nc2ccccc2)c(-c2ccccc2)c(-c2ccc(F)cc2)n1CC[C@@H](O)C[C@@H](O)CC(=O)O | inactive |
